# In PMC7862700, “An all-to-all approach to the identification of sequence-specific readers for epigenetic DNA modifications on cytosine”:
# Tests used:
# Assay in all cases: DAPPL (digital affinity profiling via proximity ligation, sequencing); 10 mM Tris-HCl pH 7.5, 50 mM NaCl, 1 mM DTT, 4% glycerol, room temperature, 30 min; GST-TFs on glutathione beads, 16-mer random dsDNA library, 0.1% formaldehyde crosslink after washing; high values mean tight binding
# Settings in all cases: protein: recombinant; tags: N-terminal GST; dsDNA, one strand shown
# FLI1 = biological target: T1, FLI1 (Homo sapiens, UniProt Q01543 1-452)
# T1 sequence: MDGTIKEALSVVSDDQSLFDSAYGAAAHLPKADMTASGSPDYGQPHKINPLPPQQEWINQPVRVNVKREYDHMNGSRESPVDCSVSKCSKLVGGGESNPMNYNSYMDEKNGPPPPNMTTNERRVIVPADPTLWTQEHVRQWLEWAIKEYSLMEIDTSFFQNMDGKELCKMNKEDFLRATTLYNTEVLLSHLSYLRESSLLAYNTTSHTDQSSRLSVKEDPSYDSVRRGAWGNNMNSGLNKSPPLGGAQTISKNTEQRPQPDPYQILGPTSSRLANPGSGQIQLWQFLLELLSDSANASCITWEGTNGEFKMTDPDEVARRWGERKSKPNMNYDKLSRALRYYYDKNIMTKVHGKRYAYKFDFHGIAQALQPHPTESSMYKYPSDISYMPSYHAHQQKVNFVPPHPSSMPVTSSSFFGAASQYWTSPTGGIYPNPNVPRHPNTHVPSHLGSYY
# Outline: (§1)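 Binding signal is defined as a hexamer's read frequency for one factor over its frequency for the tag-only sample. To obtain reads, GST-fused human transcription factors were expressed in yeast, captured on glutathione beads, barcoded with DNA and pooled with that sample. Pools met 200 nmole of a 16-mer random double-stranded DNA library in Tris/NaCl/DTT/glycerol buffer for 30 min at room temperature before washing, 0.1% formaldehyde crosslinking, proximity ligation (BsaI/T4 ligase, 1 h, 37 °C), PCR and Illumina NextSeq500 sequencing.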
# GABPA = biological target: T2, GABPA (Homo sapiens, UniProt Q06546 1-454)
# T2 sequence: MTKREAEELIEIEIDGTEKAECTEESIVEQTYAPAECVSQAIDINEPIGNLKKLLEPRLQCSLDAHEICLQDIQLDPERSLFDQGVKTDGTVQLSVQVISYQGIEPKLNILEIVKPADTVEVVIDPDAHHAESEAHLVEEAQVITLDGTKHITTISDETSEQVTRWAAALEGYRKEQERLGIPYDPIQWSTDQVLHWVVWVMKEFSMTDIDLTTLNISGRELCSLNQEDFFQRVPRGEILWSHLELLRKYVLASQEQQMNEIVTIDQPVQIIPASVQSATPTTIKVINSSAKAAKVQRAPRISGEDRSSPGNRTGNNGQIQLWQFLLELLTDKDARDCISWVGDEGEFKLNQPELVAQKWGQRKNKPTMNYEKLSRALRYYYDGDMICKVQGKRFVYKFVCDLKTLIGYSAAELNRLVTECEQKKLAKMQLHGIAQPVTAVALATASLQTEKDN
# Outline: as §1
# ELF1 = ELF1 (Homo sapiens, UniProt P32519 1-619)
# Sequence of ELF1 (P32519 whole entry): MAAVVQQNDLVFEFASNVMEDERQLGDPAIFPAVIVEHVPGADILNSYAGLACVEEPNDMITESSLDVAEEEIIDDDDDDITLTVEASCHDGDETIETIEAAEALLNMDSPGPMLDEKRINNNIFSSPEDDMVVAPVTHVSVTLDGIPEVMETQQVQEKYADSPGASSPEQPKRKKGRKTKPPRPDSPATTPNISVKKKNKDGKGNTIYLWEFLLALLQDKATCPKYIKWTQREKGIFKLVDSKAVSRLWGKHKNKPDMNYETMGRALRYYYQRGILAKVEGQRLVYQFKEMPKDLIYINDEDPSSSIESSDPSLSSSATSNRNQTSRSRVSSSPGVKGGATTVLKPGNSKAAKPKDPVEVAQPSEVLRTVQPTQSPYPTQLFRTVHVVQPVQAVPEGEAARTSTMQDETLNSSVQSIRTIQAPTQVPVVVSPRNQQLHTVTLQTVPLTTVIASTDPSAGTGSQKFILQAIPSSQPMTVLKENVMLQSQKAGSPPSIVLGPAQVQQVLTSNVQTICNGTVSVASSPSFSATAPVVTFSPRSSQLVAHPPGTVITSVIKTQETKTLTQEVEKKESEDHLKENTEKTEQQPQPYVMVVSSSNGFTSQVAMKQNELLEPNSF
# Outline: as §1
# SPIB = SPIB (Homo sapiens, UniProt Q01892 1-262)
# Sequence of SPIB (Q01892 whole entry): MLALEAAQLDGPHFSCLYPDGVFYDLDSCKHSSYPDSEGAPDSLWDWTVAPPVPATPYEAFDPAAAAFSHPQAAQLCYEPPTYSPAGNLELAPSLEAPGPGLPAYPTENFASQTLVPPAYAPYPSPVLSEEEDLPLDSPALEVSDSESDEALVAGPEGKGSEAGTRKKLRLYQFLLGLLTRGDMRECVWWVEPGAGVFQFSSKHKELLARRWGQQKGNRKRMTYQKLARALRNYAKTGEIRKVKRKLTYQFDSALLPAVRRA
# Outline: as §1
# ELF4 = ELF4 (Homo sapiens, UniProt Q99607 1-663)
# Sequence of ELF4 (Q99607 whole entry): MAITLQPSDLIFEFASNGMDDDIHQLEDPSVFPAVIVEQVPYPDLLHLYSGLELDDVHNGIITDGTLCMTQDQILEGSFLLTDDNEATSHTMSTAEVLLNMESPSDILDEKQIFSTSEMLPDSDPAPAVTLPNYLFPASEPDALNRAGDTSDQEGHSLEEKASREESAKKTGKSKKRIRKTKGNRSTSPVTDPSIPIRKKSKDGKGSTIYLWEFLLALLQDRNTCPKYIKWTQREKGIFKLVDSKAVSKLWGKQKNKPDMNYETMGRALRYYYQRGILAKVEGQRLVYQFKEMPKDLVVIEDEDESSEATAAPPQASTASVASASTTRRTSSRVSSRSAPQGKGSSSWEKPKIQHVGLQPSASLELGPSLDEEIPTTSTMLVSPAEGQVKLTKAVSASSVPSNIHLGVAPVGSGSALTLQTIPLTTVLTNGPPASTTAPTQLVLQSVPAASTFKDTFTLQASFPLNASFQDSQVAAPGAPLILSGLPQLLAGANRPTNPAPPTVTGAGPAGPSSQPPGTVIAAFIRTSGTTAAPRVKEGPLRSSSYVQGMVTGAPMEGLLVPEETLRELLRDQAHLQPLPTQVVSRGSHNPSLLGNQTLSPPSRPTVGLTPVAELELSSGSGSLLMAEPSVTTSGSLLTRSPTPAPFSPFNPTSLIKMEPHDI
# Outline: as §1
# ETV2 = biological target: T3, ETV2 (Homo sapiens, UniProt O00321 1-342)
# T3 sequence: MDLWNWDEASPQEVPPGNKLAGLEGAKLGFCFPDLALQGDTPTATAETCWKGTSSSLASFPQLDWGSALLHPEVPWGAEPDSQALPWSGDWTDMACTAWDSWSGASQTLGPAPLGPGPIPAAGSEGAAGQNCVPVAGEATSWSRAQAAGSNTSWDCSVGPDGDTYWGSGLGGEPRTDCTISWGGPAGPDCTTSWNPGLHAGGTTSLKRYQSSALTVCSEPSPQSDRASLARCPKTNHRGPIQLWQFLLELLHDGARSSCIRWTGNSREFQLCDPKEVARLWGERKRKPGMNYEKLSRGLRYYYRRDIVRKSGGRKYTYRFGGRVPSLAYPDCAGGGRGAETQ
# Outline: as §1
# ELF3 = biological target: T4, ELF3 (Homo sapiens, UniProt P78545 1-371)
# T4 sequence: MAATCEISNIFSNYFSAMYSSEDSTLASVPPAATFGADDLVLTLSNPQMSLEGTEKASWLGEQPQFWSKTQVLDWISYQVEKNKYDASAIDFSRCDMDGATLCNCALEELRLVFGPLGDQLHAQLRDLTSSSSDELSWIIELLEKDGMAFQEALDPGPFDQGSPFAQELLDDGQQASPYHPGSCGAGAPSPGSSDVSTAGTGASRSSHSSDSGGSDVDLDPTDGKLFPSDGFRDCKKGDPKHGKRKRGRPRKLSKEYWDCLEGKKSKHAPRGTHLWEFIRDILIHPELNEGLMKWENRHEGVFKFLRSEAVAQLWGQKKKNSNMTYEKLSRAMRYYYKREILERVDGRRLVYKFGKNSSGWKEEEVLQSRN
# Outline: as §1
# ETV1 = ETV1 (Homo sapiens, UniProt P50549 1-477)
# Sequence of ETV1 (P50549 whole entry): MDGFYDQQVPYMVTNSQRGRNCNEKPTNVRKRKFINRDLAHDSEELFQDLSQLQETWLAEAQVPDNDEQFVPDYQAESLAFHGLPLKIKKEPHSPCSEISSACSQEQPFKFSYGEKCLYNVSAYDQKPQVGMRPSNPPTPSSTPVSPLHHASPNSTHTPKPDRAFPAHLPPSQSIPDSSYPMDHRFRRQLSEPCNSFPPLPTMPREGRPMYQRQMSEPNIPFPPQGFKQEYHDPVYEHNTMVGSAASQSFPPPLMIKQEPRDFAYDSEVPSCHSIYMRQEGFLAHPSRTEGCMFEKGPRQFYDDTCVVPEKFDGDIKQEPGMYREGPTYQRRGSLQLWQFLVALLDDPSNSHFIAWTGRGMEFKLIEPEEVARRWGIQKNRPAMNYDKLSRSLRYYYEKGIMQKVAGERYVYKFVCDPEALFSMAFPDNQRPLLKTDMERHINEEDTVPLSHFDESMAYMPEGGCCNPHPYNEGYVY
# Outline: as §1
# ERF = biological target: T5, ERF (Homo sapiens, UniProt P50548 1-548)
# T5 sequence: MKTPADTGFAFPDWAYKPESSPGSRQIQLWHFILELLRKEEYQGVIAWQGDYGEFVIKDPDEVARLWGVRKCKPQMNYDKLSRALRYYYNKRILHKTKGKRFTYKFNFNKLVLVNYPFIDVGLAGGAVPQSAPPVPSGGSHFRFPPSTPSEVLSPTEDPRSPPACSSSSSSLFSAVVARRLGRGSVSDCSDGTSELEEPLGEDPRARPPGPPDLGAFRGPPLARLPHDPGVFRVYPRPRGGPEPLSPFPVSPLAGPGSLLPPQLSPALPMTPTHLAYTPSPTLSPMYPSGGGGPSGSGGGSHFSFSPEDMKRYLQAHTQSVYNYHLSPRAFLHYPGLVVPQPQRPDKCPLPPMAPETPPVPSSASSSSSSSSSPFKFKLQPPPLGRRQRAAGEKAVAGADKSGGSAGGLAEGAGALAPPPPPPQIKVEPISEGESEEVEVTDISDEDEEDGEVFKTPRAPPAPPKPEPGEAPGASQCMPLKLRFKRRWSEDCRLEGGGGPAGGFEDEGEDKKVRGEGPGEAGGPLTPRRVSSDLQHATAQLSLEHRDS
# Outline: as §1
# ETV3L = biological target: T6, ETV3L (Homo sapiens, UniProt Q6ZN32 1-361)
# T6 sequence: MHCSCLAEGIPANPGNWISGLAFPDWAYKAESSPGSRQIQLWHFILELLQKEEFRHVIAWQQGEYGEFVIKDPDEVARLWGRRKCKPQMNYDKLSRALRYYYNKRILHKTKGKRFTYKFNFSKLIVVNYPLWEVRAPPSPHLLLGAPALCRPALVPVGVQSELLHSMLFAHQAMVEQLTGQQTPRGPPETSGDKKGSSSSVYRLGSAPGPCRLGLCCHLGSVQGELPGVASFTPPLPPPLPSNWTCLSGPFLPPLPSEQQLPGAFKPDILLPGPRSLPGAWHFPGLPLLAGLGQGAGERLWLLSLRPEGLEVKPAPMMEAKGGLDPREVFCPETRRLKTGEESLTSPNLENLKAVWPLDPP
# Outline: as §1
# SPDEF = biological target: T7, SPDEF (Homo sapiens, UniProt O95238 1-335)
# T7 sequence: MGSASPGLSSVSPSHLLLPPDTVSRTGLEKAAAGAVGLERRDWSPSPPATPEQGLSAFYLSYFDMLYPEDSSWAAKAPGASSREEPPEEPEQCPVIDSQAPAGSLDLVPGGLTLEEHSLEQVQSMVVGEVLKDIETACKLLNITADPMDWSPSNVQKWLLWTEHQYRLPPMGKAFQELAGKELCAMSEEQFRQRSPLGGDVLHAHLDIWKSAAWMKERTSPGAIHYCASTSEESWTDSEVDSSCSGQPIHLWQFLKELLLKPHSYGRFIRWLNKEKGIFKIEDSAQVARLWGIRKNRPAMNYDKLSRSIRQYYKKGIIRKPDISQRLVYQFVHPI
# Outline: as §1
# ETV7 = biological target: T8, ETV7 (Homo sapiens, UniProt Q9Y603 1-341)
# T8 sequence: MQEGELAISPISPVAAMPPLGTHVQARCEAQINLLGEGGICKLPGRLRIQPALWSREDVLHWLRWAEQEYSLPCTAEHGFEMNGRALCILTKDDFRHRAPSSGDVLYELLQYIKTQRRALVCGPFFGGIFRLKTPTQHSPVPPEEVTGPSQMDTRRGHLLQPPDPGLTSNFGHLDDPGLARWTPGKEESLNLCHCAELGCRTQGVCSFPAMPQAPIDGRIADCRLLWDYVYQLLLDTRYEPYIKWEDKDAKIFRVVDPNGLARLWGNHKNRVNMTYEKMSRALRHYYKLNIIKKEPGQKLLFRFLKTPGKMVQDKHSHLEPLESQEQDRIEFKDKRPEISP
# Outline: as §1
# ETV6 = ETV6 (Homo sapiens, UniProt P41212 1-452)
# Sequence of ETV6 (P41212 whole entry): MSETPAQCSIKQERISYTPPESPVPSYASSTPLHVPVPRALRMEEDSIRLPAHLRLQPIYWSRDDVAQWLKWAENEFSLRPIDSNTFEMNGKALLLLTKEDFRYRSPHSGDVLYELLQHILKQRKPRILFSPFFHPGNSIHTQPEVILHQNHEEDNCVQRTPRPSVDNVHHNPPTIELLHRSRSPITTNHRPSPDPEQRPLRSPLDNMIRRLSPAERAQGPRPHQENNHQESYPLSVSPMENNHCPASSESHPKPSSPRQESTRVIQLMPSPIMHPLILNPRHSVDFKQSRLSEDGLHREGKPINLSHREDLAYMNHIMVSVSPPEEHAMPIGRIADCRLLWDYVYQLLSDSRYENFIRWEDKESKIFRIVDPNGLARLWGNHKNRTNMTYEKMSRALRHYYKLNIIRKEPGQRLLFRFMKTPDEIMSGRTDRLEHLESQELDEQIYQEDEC
# Outline: as §1
sequence,measurement,setting,value
CGTACG,binding signal,FLI1,"1 fold enrichment (6-mer frequency, TF over GST control)"
same,binding signal,GABPA,"1.03 fold enrichment (6-mer frequency, TF over GST control)"
same,binding signal,ELF1,"1.07 fold enrichment (6-mer frequency, TF over GST control)"
same,binding signal,SPIB,"1.01 fold enrichment (6-mer frequency, TF over GST control)"
same,binding signal,ELF4,"1.07 fold enrichment (6-mer frequency, TF over GST control)"
same,binding signal,ETV2,"1.19 fold enrichment (6-mer frequency, TF over GST control)"
same,binding signal,ELF3,"1.01 fold enrichment (6-mer frequency, TF over GST control)"
same,binding signal,ETV1,"1.1 fold enrichment (6-mer frequency, TF over GST control)"
same,binding signal,ERF,"1.04 fold enrichment (6-mer frequency, TF over GST control)"
same,binding signal,ETV3L,"1.08 fold enrichment (6-mer frequency, TF over GST control)"
same,binding signal,SPDEF,"1.02 fold enrichment (6-mer frequency, TF over GST control)"
same,binding signal,ETV7,"1.06 fold enrichment (6-mer frequency, TF over GST control)"
same,binding signal,ETV6,"1.06 fold enrichment (6-mer frequency, TF over GST control)"
